Source: PubChem (Sanford-Burnham Center for Chemical Genomics)
Artemis endo inh – inhibitors of human Artemis endonuclease activity. Q96SD1. recombinant Artemis, quenched FAM hairpin cleavage fluorescence. inhibition, % at 10 µM. hit rate 0.78% among 30,000;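 active = at 10 µM dose, at least 30% inhibition, measured as corrected fluorescence normalized to stimulator and neutral control wells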
Target sequence (Q96SD1 whole entry, looked up): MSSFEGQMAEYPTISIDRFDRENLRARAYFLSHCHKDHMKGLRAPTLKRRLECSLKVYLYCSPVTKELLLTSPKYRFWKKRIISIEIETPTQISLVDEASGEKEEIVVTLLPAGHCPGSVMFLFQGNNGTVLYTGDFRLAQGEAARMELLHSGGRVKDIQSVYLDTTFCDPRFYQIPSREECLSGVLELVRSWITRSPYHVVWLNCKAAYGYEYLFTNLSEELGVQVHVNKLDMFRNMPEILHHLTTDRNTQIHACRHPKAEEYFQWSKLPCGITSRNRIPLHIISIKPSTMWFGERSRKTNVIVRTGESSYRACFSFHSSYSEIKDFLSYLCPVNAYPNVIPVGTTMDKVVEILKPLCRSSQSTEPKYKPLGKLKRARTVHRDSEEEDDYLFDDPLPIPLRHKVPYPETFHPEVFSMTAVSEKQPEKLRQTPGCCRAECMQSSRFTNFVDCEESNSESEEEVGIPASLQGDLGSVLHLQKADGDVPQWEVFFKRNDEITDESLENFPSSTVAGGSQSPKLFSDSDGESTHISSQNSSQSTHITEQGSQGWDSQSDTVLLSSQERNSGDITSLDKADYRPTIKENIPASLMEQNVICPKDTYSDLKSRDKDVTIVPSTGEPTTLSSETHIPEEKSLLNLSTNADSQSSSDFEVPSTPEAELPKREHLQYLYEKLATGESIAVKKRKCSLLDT
Of the large screens only hits and unclear results are named; the others gave an inactive call. The full list was thinned out, with hits kept by preference.

CC(=O)Nc1ccc(S(=O)(=O)NC(=O)C23CC4CC(CC(C4)C2)C3)cc1	none
C(=N\N1CCN(C2c3ccccc3-c3ccccc32)CC1)/c1cccnc1	none
CCCc1cc(C(=O)N/N=C/c2ccc(C)o2)c2ccccc2n1	none
CC(=O)N(/N=C1\Sc2ccccc2C1=O)c1ccccc1	Artemis endo inh 31.3
Cc1csc(Nc2ccccc2C(F)(F)F)n1	none
CC(=O)C1=C(O)C(=O)N(CCNCCO)C1c1ccccc1 (centres undefined)	none
COc1ccc(S(=O)(=O)N(Cc2ccccc2)Cc2nc(-c3ccccc3)no2)cc1	none
CC(C)CN(C(=O)c1nn(C)c(=O)c2ccccc12)c1nc2ccccc2s1	none
COc1cccc(/C=N/Nc2nn3cnnc3c3ccccc23)c1O	Artemis endo inh 35
COc1cc(N/C=C(\C(C)=O)c2ccccc2)cc(OC)c1	none
COc1ccc(NC(=O)COC(=O)c2c3c(nc4ccccc24)CCCC3)cc1Cl	none
Cc1cccc(N/C(=N\S(=O)(=O)c2ccccc2)C(F)(F)F)c1	none
CN(C)/N=C/c1c(O)ccc2ccccc12	none
CCn1c(SCC(=O)c2ccc(F)cc2)nnc1-c1ccoc1C	none
O=C(Nc1ccc2c(c1)OCO2)C1Cc2ccccc2CN1S(=O)(=O)c1cccs1 (centres undefined)	none
COC(=O)Oc1ccc(/C=N/NC(=O)CSCc2ccccc2Br)cc1OC	none
Cc1ccc2nc(N/N=C\c3ccc([N+](=O)[O-])o3)nc(-c3ccccc3)c2c1	Artemis endo inh 39.2
CCn1c(SCC(=O)Nc2oc(-c3ccccc3)c(-c3ccccc3)c2C#N)nnc1-c1ccco1	none
O=C1/C(=C\c2ccco2)SC(=S)N1Cc1ccccc1	none
CCN(CC)c1ccc(NC(=O)Nc2ccccc2C(F)(F)F)cc1	none
Cc1cccc(CN2C(=O)CCSc3ccc(Cl)cc32)c1	none
Cc1cc(N2CCOCC2)nc(SCc2ccc(Cl)cc2Cl)n1	none
CCCc1cc(=O)oc2cc(OCC(=O)N3CCc4ccccc43)ccc12	none
c1ccc(N2CCN(c3nc(NCc4ccco4)c4ccccc4n3)CC2)cc1	none
CCn1c(COc2ccc3c(c2)OCO3)nnc1SCC(=O)c1ccc(Cl)cc1	none
CC(=O)c1c(C(C)=O)c(C)n(-c2ccc(N)c(C)c2)c1C	none
C=CCSC1=N/C(=C\C=C\c2ccco2)C(=O)S1	none
O=[N+]([O-])c1cccc(-c2ccc(/C=N/NC(=S)Nc3ccccc3)o2)c1	none
CC(=O)N(CCCCN1C(=O)c2ccccc2C1=O)c1ccc(C)cc1	none
O=C(NCC1CCCO1)c1cc(-c2ccco2)nc2ccccc12 (centres undefined)	none
COc1ccccc1NC(=O)c1[nH]c(C)c(C(C)=O)c1C	none
CNC(=O)CC(=O)Nc1ccccc1C(=O)O	none
O=C(COC(=O)c1cc(-c2ccco2)nc2ccccc12)NCc1ccc2c(c1)OCO2	none
COC(=O)c1c(C)[nH]c(C(=O)CSc2ccc(Cl)cc2)c1C	none
CNC(=S)NNC(=O)Cc1ccc(OC)c(OC)c1	none
O=C(NNC(=O)c1ccc([N+](=O)[O-])o1)c1ccccc1	none
O=C(NNC(=O)c1cc(-c2ccc(Cl)cc2Cl)nc2ccccc12)Nc1ccccc1	none
Cc1[nH]n(-c2cccc(Cl)c2)c(=O)c1C=NC12CN3CN(CN(C3)C1)C2	none
Cc1ccc(Sc2ccc(N)cc2C#N)cc1	none
CC1Cc2ccccc2N1C(=O)CSc1nnc2c(n1)[nH]c1ccccc12 (centres undefined)	Artemis endo inh 36
CN(C)S(=O)(=O)c1cccc(-c2nnc(SCc3ccc4c(c3)OCCO4)o2)c1	none
O=C(COc1ccccc1)NNc1c2ccccc2nc2ccccc12	none
CNC(=S)N(Cc1ccc2c(c1)OCO2)C1CC(=O)N(c2ccc(F)cc2)C1=O (centres undefined)	none
CCCCCCCCC/C(=N\O)c1ccccn1	Artemis endo inh 35
CCOc1ccccc1N1CCN(C(=O)C(F)(F)F)CC1	none
CCn1c(SCC(=O)Nc2oc(-c3ccccc3)c(-c3ccccc3)c2C#N)nnc1-c1ccncc1	Artemis endo inh 31
O=C(COC(=O)c1cc(-c2ccc(Cl)s2)nc2ccccc12)NCc1ccco1	Artemis endo inh 32.1
O=C(NNc1c2ccccc2nc2ccccc12)c1ccc(O)cc1O	Artemis endo inh 38
Cc1cc(N2C(=O)C(O)=C(C(=O)c3ccco3)C2c2ccc(O)cc2)no1 (centres undefined)	none
CN=C(Nc1cc(Cl)ccc1Cl)SC1CC(=O)N(c2ccc(C(=O)OC)cc2)C1=O (centres undefined)	none
CCNc1ccc(Br)cc(C(=O)/C=C/c2ccc3c(c2)OCO3)c1=O	Artemis endo inh 34.3
c1ccc(-c2nc(NCc3ccco3)c3ccccc3n2)nc1	Artemis endo inh 64
CCCCCCCCCCNC(=O)C(=O)Nc1ccccn1	none
N#CC1=C(N)Oc2n[nH]c(-c3cccs3)c2C1c1ccoc1 (centres undefined)	Artemis endo inh 39
N#Cc1ccsc1NC(=O)CSc1ncnc2ccccc12	none
COC(=O)COc1ccc(C2NC(=O)NC(c3ccccc3)=C2C(C)=O)cc1OC (centres undefined)	none
O=S(Cc1cc(Oc2ccccc2)nc(-c2ccccc2)n1)c1ccccc1 (centres undefined)	none
COc1ccc(C2NC(=O)NC3=C2CCc2ccccc23)cc1 (centres undefined)	Artemis endo inh 44
c1cncc(-c2nnc3sc(C4CCCCC4)nn23)c1	none
CSc1nc2ccc(NS(=O)(=O)c3ccc4c(c3)OCCO4)cc2s1	Artemis endo inh 34
CCOC(=O)C(C)S(=O)(=O)c1ccc(C(F)(F)F)cn1 (centres undefined)	none
COc1cccc(-n2c(SCC(=O)N3c4ccccc4CC3C)nnc2-c2ccco2)c1 (centres undefined)	none
CCn1c(SCC(=O)c2ccc(O)c(O)c2)nnc1-c1ccccc1OC	Artemis endo inh 30
CC(C)C(C(=O)O)N1C(=O)/C(=C/C=C/c2ccco2)SC1=S (centres undefined)	Artemis endo inh 39
CC(C)n1c(=N)c(C(=O)NCCc2ccccc2)cc2c(=O)n3ccccc3nc21	none
O=C(Cc1nn[nH]n1)NCc1ccccc1Cl	none
C=CCn1c(SCc2c(C(=O)OC)sc(N)c2C(=O)OC)nnc1-c1ccc(Br)cc1	none
CCOC(=O)n1c(=O)n(Cc2ccc(Cl)c(Cl)c2)c2ccccc21	none
COc1ccc(-c2nn(-c3ccccc3)cc2C(=O)Nc2nccs2)cc1	Artemis endo inh 47
Cc1cc(N2C(=O)C(O)=C(C(=O)c3ccc(C)o3)C2c2cccs2)no1 (centres undefined)	none
N=c1c(C(=O)NCc2ccccc2)cc2c(=O)n3ccccc3nc2n1Cc1ccco1	Artemis endo inh 31
C1CCc2c(nc3nnnn3c2NC2CCCC2)C1	none
CCc1ccc(/C=C/C(=O)c2c(C)cc(C)[nH]c2=O)cc1	none
CC1CCc2c(sc(NC(=O)CN3CCN(C(=O)c4ccco4)CC3)c2C#N)C1 (centres undefined)	none
Cc1c(C)n(C(=O)CSc2nc3ccccc3[nH]2)c2ccccc12	none
CC(C)(C)NC(=O)CSC(=Nc1cccc(F)c1)NC#N	none
O=C(Nc1ccc(Cl)cc1)c1ccc2c(c1)OCO2	none
COc1cc(CCN2C(=O)c3cccc4cccc(c34)C2=O)c(S(=O)(=O)NCCCO)cc1OC	none
O=C(NC(=S)Nc1ccc2[nH]ncc2c1)c1ccccc1	none
COc1cc(-c2[nH]nc3c2C(c2ccoc2)C(C#N)=C(N)O3)cc(OC)c1OC (centres undefined)	none
O=C(NC1CCCCCC1)C1CCCN(S(=O)(=O)c2cccs2)C1 (centres undefined)	none
COc1ccc(-c2nnc(SC(C)C(=O)Nc3c(C)n(C)n(-c4ccccc4)c3=O)o2)cc1 (centres undefined)	none
C/C(=N\O)c1ccccc1C(=O)O	Artemis endo inh 46
CCCc1cc2c(cc1NC(=O)c1ccc(Br)cc1)OCO2	none
Cc1cccc(C)c1OCC(=O)N/N=C/c1ccc2c(c1)OCO2	none
Cc1sc(NC(=O)C2CCCCC2C(=O)O)c(C(N)=O)c1-c1ccc(C(C)C)cc1 (centres undefined)	none
COc1cccc(/C=N\n2c(C)nnc2C)c1OC	none
Clc1ccc(-c2nnc3sc(-c4ccc(Br)o4)nn23)cc1	none
